# Measurements reported in ChEMBL document CHEMBL1961873, “Compounds: GSK PKIS; Assays: Nanosyn kinase panel” (2012).
# Legend:
# [1] = test system: Proto-oncogene tyrosine-protein kinase receptor Ret (Homo sapiens), P07949 [Y791F]; conditions: at 1 µM
# [2] = biological target: Macrophage-stimulating protein receptor (Homo sapiens) (UniProt Q04912); conditions: at 0.1 µM
# [3] = biological target: Macrophage-stimulating protein receptor (Homo sapiens) (UniProt Q04912); conditions: at 1 µM
# [4] = biological target: Proto-oncogene tyrosine-protein kinase ROS (Homo sapiens) (UniProt P08922); conditions: at 0.1 µM
# Proto-oncogene tyrosine-protein kinase ROS (Homo sapiens), sequence (P08922 whole entry): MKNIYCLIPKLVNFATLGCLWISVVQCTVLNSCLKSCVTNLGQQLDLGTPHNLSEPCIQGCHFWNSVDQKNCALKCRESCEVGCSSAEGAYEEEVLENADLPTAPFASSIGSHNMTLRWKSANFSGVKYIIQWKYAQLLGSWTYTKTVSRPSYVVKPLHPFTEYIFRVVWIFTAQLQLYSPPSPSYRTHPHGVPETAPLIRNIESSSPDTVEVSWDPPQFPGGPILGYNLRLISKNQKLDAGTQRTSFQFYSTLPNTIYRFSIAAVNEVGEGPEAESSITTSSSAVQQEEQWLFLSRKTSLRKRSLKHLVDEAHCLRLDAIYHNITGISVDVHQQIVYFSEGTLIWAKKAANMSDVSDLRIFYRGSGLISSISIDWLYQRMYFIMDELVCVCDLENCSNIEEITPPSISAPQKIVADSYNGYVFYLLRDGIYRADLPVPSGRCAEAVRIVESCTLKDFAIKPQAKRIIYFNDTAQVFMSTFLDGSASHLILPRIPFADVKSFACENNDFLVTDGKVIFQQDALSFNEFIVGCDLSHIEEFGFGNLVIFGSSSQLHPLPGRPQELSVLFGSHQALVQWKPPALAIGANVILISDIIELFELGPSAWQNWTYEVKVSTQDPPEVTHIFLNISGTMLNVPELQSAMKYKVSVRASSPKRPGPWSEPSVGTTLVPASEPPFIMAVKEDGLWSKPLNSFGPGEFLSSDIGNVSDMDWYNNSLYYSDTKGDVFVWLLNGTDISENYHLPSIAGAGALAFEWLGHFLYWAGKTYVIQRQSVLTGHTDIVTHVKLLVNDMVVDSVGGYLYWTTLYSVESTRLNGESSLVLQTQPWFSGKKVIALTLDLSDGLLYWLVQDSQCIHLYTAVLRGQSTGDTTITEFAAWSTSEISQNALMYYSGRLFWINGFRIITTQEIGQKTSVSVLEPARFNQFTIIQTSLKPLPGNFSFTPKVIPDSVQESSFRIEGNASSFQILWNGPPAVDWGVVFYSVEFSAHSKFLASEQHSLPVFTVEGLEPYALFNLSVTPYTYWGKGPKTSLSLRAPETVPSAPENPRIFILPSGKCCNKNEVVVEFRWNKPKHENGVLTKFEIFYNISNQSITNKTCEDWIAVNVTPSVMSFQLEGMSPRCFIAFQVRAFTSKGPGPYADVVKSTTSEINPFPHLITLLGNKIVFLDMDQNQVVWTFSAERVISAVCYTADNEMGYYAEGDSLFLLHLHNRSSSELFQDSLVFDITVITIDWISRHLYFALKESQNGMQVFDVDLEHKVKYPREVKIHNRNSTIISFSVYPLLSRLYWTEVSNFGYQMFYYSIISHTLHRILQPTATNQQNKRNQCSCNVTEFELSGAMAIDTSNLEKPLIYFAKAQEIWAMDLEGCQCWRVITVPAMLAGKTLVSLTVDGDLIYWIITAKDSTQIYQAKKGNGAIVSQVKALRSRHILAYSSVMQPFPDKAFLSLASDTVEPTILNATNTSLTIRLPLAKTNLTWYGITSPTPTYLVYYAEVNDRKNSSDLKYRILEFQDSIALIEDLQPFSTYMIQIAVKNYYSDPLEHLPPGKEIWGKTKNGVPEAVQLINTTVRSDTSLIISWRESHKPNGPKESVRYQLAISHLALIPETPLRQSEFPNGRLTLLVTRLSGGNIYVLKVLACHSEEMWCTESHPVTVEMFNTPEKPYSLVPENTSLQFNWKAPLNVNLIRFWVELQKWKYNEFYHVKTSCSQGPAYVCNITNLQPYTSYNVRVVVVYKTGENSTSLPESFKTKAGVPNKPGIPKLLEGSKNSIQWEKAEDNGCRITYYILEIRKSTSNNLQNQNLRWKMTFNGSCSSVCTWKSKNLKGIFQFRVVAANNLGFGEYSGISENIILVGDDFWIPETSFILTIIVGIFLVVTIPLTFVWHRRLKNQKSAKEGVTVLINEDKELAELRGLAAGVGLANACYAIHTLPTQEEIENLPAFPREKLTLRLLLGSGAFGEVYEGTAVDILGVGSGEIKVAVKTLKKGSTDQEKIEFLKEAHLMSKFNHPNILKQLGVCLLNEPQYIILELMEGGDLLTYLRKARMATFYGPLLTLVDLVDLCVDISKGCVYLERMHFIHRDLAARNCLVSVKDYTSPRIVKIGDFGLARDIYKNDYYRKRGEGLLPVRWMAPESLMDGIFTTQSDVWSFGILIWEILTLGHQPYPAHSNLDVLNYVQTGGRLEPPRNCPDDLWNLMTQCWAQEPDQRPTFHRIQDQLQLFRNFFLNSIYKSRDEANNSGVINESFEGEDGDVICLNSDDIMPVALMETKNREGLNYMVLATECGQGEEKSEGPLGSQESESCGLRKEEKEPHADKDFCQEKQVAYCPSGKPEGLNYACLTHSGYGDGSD
# [5] = biological target: Proto-oncogene tyrosine-protein kinase ROS (Homo sapiens) (UniProt P08922); conditions: at 1 µM
# [6] = biological target: Proto-oncogene tyrosine-protein kinase Src (Homo sapiens) (UniProt P12931); conditions: at 0.1 µM
# [7] = biological target: Proto-oncogene tyrosine-protein kinase Src (Homo sapiens) (UniProt P12931); conditions: at 1 µM
# [8] = biological target: Tyrosine-protein kinase Srms (Homo sapiens) (UniProt Q9H3Y6); conditions: at 0.1 µM
# Tyrosine-protein kinase Srms (Homo sapiens), sequence (Q9H3Y6 whole entry): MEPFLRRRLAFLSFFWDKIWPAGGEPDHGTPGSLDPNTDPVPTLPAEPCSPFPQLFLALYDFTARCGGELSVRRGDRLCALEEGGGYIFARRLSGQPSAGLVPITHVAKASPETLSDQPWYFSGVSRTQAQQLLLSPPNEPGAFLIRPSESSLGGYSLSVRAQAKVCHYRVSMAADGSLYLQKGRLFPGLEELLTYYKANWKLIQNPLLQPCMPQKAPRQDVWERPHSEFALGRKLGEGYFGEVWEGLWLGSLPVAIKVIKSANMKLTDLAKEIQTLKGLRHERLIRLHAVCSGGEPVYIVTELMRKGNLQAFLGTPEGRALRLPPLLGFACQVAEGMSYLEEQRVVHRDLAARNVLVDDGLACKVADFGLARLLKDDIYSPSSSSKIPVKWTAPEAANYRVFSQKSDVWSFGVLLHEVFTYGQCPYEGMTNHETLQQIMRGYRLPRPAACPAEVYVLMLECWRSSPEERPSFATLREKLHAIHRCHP
# [9] = biological target: Tyrosine-protein kinase Srms (Homo sapiens) (UniProt Q9H3Y6); conditions: at 1 µM
# [10] = biological target: Tyrosine-protein kinase SYK (Homo sapiens) (UniProt P43405); conditions: at 0.1 µM
# [11] = biological target: Tyrosine-protein kinase SYK (Homo sapiens) (UniProt P43405); conditions: at 1 µM
# [12] = biological target: T1, Tyrosine-protein kinase Tec (Homo sapiens) (UniProt P42680); conditions: at 0.1 µM
# T1 sequence (whole entry): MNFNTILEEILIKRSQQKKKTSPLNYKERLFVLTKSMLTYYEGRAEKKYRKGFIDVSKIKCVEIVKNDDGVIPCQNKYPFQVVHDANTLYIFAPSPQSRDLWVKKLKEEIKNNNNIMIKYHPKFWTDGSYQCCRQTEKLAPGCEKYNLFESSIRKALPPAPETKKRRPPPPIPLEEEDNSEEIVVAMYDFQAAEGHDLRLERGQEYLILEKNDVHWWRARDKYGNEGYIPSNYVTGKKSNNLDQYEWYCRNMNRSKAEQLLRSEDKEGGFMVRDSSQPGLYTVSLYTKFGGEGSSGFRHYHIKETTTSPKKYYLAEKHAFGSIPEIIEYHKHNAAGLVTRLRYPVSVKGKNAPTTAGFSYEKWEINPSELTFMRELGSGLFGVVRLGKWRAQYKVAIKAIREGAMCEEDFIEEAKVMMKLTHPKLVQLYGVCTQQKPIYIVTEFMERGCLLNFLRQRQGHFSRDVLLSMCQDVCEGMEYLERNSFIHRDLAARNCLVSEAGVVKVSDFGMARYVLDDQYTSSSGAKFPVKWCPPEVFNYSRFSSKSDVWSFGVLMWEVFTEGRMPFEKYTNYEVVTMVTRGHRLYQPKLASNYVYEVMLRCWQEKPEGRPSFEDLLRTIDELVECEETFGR
# [13] = biological target: T1, Tyrosine-protein kinase Tec (Homo sapiens); conditions: at 1 µM
# [14] = biological target: Angiopoietin-1 receptor (Homo sapiens) (UniProt Q02763); conditions: at 0.1 µM
# [15] = biological target: Angiopoietin-1 receptor (Homo sapiens) (UniProt Q02763); conditions: at 1 µM
# [16] = biological target: T2, Non-receptor tyrosine-protein kinase TNK1 (Homo sapiens) (UniProt Q13470); conditions: at 0.1 µM
# T2 sequence (whole entry): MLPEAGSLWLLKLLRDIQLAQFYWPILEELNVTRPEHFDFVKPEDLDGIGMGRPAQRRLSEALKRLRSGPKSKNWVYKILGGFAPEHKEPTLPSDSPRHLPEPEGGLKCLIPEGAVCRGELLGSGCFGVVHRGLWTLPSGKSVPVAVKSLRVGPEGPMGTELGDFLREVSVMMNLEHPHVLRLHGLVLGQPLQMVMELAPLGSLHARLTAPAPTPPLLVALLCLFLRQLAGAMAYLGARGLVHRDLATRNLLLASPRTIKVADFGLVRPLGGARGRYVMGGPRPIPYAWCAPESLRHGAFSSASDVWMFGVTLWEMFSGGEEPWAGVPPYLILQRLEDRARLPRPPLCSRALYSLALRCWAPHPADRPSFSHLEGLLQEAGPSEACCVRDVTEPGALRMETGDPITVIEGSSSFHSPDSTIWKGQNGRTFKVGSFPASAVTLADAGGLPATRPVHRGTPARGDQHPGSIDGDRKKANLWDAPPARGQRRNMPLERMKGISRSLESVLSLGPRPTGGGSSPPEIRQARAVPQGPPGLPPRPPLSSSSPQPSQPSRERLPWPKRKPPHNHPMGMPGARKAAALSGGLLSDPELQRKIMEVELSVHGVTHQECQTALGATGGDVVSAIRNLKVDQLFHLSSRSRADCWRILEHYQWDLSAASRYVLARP
# [17] = biological target: T2, Non-receptor tyrosine-protein kinase TNK1 (Homo sapiens); conditions: at 1 µM
# [18] = biological target: Activated CDC42 kinase 1 (Homo sapiens) (UniProt Q07912); conditions: at 0.1 µM
# [19] = biological target: Activated CDC42 kinase 1 (Homo sapiens) (UniProt Q07912); conditions: at 1 µM
# [20] = biological target: High affinity nerve growth factor receptor (Homo sapiens) (UniProt P04629); conditions: at 0.1 µM;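 note: each value is a mean of replicate percent inhibition readings against TRKA kinase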
# High affinity nerve growth factor receptor (Homo sapiens), sequence (P04629 33-796 limits assumed): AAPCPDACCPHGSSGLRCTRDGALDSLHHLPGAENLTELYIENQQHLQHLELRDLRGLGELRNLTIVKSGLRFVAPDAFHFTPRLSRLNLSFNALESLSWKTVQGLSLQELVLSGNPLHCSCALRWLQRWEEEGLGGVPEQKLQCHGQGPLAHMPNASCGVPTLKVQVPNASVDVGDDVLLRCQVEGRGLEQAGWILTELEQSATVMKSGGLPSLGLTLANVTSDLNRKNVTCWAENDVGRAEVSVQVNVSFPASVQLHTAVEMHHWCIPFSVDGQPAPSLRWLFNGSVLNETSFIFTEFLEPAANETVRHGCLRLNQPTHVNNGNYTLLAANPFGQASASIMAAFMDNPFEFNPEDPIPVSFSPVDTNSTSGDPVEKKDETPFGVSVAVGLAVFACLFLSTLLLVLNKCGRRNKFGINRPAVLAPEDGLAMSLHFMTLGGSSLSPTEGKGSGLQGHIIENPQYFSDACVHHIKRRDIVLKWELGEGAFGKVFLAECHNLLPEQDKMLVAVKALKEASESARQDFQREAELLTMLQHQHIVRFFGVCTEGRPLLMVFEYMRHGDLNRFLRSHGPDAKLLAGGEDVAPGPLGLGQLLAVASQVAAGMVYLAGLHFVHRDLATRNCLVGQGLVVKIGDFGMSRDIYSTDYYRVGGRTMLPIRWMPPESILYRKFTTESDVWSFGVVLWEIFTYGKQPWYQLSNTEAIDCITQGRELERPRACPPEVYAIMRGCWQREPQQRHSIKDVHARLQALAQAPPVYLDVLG
# Macrophage-stimulating protein receptor (Homo sapiens), sequence (Q04912 25-304 limits assumed): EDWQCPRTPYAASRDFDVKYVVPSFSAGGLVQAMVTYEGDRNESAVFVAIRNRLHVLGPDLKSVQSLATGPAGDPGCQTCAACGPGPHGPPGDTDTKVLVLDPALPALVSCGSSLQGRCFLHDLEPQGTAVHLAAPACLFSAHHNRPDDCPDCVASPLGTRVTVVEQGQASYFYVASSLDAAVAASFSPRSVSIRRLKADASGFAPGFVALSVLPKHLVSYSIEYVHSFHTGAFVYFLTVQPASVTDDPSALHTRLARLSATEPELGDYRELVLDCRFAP
# Macrophage-stimulating protein receptor (Homo sapiens), sequence (Q04912 310-1400 limits assumed): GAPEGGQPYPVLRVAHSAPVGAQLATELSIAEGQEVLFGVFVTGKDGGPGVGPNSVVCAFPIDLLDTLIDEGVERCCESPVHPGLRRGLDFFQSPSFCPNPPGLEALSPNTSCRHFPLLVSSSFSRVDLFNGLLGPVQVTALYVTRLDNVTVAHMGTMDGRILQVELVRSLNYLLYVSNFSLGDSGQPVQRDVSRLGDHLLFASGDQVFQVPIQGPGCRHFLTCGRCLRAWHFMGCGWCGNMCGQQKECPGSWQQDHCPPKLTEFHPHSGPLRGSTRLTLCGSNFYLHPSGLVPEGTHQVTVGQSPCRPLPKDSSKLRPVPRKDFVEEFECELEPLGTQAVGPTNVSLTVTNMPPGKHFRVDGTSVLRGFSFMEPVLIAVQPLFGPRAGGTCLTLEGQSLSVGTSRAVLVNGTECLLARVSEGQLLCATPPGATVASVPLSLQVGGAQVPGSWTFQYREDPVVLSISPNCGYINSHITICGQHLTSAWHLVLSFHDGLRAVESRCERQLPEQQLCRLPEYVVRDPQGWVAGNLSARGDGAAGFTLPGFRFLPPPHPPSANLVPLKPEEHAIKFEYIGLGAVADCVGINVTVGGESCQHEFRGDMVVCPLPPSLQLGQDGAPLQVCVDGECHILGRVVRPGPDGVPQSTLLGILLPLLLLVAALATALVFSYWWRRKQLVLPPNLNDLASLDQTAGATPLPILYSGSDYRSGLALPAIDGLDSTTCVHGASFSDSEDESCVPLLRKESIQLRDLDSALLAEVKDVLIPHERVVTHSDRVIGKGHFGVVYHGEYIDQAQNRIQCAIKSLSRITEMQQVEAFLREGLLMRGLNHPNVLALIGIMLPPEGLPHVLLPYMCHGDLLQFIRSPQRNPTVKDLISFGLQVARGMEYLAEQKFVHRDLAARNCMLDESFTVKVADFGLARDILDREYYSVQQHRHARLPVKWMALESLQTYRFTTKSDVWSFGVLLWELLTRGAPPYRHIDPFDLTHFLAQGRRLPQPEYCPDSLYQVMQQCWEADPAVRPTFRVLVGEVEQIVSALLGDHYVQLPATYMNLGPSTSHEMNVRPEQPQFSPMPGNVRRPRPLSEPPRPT
Structure (SMILES),inhibition [1] [%],inhibition [2] [%],inhibition [3] [%],inhibition [4] [%],inhibition [5] [%],inhibition [6] [%],inhibition [7] [%],inhibition [8] [%],inhibition [9] [%],inhibition [10] [%],inhibition [11] [%],inhibition [12] [%],inhibition [13] [%],inhibition [14] [%],inhibition [15] [%],inhibition [16] [%],inhibition [17] [%],inhibition [18] [%],inhibition [19] [%],inhibition [20] [%]
Nc1nc(-c2ccc(F)cc2)c(-c2ccc3ncccc3n2)s1,14,-8.7,7.82,4.44,15.8,-1.89,14.2,0.67,3.74,-1.32,0.4,4.57,6.46,1.26,4.32,4.65,6.8,1.85,3.57,4.1
COc1ccc(-c2oc3ncnc(N)c3c2-c2ccc(NC(=O)Nc3cc(C(F)(F)F)ccc3F)cc2)cc1,94.7,4.83,21.8,32.7,81.2,43.1,91.1,1.78,8.83,-0.9,-8.92,5.43,14,79.3,86.1,21,85.3,4.09,9.81,71.1
COc1ccc2[nH]c3c4[nH]c5ccc(OC)cc5c4c4c(c3c2c1)C(=O)NC4=O,67.3,6.28,16.9,55.8,79.1,-1.01,20.4,3.34,15.6,-7.81,10.5,6.89,31,1.36,5,63.6,89,5.57,16,3.47
NS(=O)(=O)c1ccc(Nc2ncc(-c3ccccc3)o2)cc1,7.3,4,6.45,3.2,13.1,1.97,18.3,-0.76,0.22,3.95,-1.05,4.68,7.4,2.1,2.98,4.37,18.5,1.26,3.09,5.28
COc1ccc(-c2cc(-c3c[nH]nc3-c3ccccn3)ccn2)cc1,17.4,2.4,21.3,3.05,8.62,0.76,11.1,-2.06,0.71,-6.85,-0.69,4.44,5.59,2.18,2.66,4.34,11.9,1.58,3.35,1.86
Fc1ccc(-c2cc(-c3c[nH]nc3-c3ccccn3)ccn2)cc1,13.8,4.71,8.86,6.8,8.14,0.27,9,-0.96,-1.26,0.3,-0.94,3.71,3.67,2.32,2.49,3.71,17.8,2.51,1.26,2.16
COc1cc2c(cc1Nc1nc(Nc3ccsc3C(N)=O)c3cc[nH]c3n1)N(C(=O)CN(C)C)CCC2(C)C,18.7,-4.25,28.9,79.7,83.1,0.33,11.7,-1.82,-3.22,-6.01,4.93,5.38,8.93,1.06,3.63,60.5,89.3,6.79,43.5,2.83
COc1ccc(-c2nn3ncccc3c2-c2ccnc(Nc3ccc4c(c3)OCCO4)n2)cc1,56.2,-3.38,8.88,6.79,21.9,7.57,51.7,0.02,0.99,1.19,-0.41,1.33,11.9,8.07,45.9,6.95,51.1,-0.12,3.47,0.04
Fc1cccc(COc2ccc(Nc3ncnc4sc(-c5ccco5)cc34)cc2Cl)c1,6.83,-0.84,3.24,1.53,8.29,7.3,6.58,-3.52,-1.36,-3.2,-6.92,0.94,5.13,4.1,6.76,1.8,17,1.13,1.93,1.02
CCCN(CCS(C)(=O)=O)Cc1ccc(-c2ccc3ncnc(Nc4ccc(OCc5cccc(F)c5)c(Cl)c4)c3c2)o1,2.22,2.96,4.1,2.72,6.67,3.8,6.22,1.1,2.29,-1.64,1.17,2.93,4.68,1.56,6.25,1.24,12,0.32,1.4,2.55
CCOc1ccc2c(-c3ccnc(Nc4cccc(C(F)(F)F)c4)n3)cnn2n1,12.4,4.92,-3.11,2.05,15,4.83,3.76,-3.13,-1.56,-1.67,-6.38,-0.08,4.44,1.3,7.44,-0.72,14.7,0.55,0.5,0.72
CNC(=O)c1cncc(/C=C/c2ccccc2Cl)c1,22.8,2.22,7.21,-2.16,2.7,10.1,7.14,1.76,3.3,7.26,0.31,2.56,10.2,-0.85,4.09,2.57,27.7,0.2,5.7,-5.21
FC(F)(F)c1cccc(-c2nn3ncccc3c2-c2ccnc(Nc3ccc4c(c3)OCCO4)n2)c1,22.1,5.16,4.5,1.05,4.18,12.8,47.9,0.82,2.59,0.9,-1.91,4.21,15.5,4.09,10.6,1.44,5.7,0.31,0.47,1.71
